Inconclusive results are not listed. Entries that show only a call come without a potency. Calls of active or inactive are those of the source. The call rests on the fitted dose curve; in most records, active means well fitted cell-killing curve with a large enough effect; inconclusive means small, poorly fitted or top-dose-only effect, or effect the other way; inactive means no such curve, though single readings can be large or run the other way.
Test: Quantitative High-Throughput drug screen in 47 multiple myeloma cell lines against the NCATS MIPE library collection: Karpas620_DSMZ cell viability assay (AID 1918959); further: nearly all actives have a fitted effect of over 30% in size
Settings: Karpas620 myeloma viability, CellTiter-Glo ATP luminescence, 48 h; series mostly up to 45.8 µM
Procedure, shortened: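 Inhibition of cell viability is measured here. Each line was plated at 500 cells per well, treated with MIPE 4.0 drugs, kept 48 hours at 37C, then assayed for ATP content by CellTiter-Glo luminescence.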
Potency means the concentration at half of the fitted maximal effect.

Row | Structure (SMILES) | Potency
1 | CC(C)(N)c1ccc(-c2nc3ccccc3nc2-c2ccccc2)cc1 | 10.5 µM (active)
2 | C[C@H](O)[C@@H]1C(=O)N2C(C(=O)O)=C(S[C@@H]3CN[C@H](CNS(N)(=O)=O)C3)[C@@H](C)[C@@H]12 | inactive
3 | CC(C)c1cc(C(C)C)c(CC(=O)NS(=O)(=O)Oc2c(C(C)C)cccc2C(C)C)c(C(C)C)c1 | inactive
4 | CN1C(C(=O)Nc2ccccn2)=C(O)c2sc(Cl)cc2S1(=O)=O | inactive
5 | Nc1nc(=O)n([C@H]2CSC(CO)O2)cc1F (some centres not stated) | inactive
6 | O=C(NC1CC1)c1cccc(-c2ccc3c(NC(=O)C4CC4)n[nH]c3c2)c1 | inactive
7 | C[C@@H]1[C@H](C)CC[C@]2(C(=O)O)CC[C@]3(C)C(=CC[C@@H]4[C@@]5(C)C[C@@H](O)[C@H](O)[C@@](C)(CO)[C@H]5CC[C@]43C)[C@@H]12 | inactive
8 | O=C(C=Cc1ccc(CN(CCO)CCc2c[nH]c3ccccc23)cc1)NO | 0.148 µM (active)
9 | Cc1noc(-c2ccc(CSCCC(=O)O)cc2)c1NC(=O)OC(C)c1ccccc1Cl (configuration not stated) | inactive
10 | COc1ccc(Nc2nccc(NCCO)n2)cc1 | inactive
11 | C[C@@H]1CC[C@@]2(OC1)OC1CC3C4CC=C5CC(O)CCC5(C)C4CCC3(C)C1[C@@H]2C (some centres not stated) | inactive
12 | COc1cc(OC)cc(-c2ccc3ncc4ccc(=O)n(-c5ccc(N6CCNCC6)c(C(F)(F)F)c5)c4c3c2)c1 | 4.69 µM (active)
